{
  "source": "PubChem BioAssay (EPA / NIEHS)",
  "note": "Inconclusive results are not listed. Activity calls are given as the source filed them. Rule for the calls: active = hit-call score of the fitted dose curve at least 0.9, where 1 is the maximum; inconclusive = response in the unintended direction; inactive = score below 0.9.",
  "data": [
    {"molecular_target": "Estrogen receptor (Homo sapiens) + Estrogen receptor beta (Homo sapiens) (UniProt P03372+Q92731)", "sequence (P03372 whole entry, looked up)": "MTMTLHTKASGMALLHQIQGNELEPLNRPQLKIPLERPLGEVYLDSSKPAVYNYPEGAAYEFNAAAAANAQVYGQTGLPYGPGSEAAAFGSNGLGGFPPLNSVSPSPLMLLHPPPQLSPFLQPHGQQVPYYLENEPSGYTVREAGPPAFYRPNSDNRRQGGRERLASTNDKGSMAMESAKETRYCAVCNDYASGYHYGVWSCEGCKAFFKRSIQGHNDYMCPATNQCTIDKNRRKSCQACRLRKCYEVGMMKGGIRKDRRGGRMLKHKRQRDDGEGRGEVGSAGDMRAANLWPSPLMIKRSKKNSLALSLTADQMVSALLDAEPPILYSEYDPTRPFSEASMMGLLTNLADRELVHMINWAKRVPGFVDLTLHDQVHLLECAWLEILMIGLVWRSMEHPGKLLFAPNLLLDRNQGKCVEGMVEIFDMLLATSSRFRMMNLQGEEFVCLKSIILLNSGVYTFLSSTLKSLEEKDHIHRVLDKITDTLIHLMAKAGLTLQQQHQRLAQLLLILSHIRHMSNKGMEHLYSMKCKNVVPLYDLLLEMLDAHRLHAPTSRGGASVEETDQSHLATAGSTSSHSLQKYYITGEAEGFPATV", "sequence (Q92731 whole entry, looked up)": "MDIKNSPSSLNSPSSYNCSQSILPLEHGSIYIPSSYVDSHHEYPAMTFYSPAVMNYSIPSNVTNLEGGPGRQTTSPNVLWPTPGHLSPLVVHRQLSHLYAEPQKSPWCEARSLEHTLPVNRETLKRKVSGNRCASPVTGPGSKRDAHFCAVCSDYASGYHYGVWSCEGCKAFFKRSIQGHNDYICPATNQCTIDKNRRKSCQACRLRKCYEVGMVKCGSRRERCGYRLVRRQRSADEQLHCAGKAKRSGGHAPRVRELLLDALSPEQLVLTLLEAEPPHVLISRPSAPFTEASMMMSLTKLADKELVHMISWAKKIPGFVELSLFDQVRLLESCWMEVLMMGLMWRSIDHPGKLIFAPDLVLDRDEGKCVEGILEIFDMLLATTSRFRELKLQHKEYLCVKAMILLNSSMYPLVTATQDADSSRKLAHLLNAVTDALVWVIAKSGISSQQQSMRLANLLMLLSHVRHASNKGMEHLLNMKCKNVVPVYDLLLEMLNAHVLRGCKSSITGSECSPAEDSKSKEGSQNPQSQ", "test": "OT_ER_ERaERb_0480: Odyssey Thera (OT) 8-hour HEK293T Protein-Complementation Assay for Estrogen Receptor-alpha/-beta Heterodimer (AID 2283352)", "procedure,_shortened": "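Compound added to HEK293T cells carrying split-reporter-tagged ER-alpha and ER-beta LBDs, incubated 8 hours, then imaged by laser scanning cytometer. Signal rise in nucleus, or nucleus and cytoplasm, over vehicle was fitted in the positive direction.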", "values": [
      {"smiles": "CCCCCCCCCCCCc1ccc(O)cc1", "AC50": "1.86 µM (active)"},
      {"smiles": "CCCCCCCCCCCCCCCCCCOS(=O)(=O)O", "outcome": "inactive"},
      {"smiles": "COc1ccc(-c2coc3cc(O)cc(O)c3c2=O)cc1", "AC50": "2.91 µM (active)"},
      {"smiles": "CC(C)c1ccc(O)c(C(C)C)c1", "outcome": "inactive"},
      {"smiles": "c1ccc(Nc2cccc3ccccc23)cc1", "AC50": "24.8 µM (active)"},
      {"smiles": "N#Cc1ccc(C(c2ccc(C#N)cc2)n2cncn2)cc1", "outcome": "inactive"},
      {"smiles": "CCCCCCOC(=O)CCCCC(=O)OCCCCCC", "outcome": "inactive"},
      {"smiles": "CC(C)c1cc(C(C)C)cc(C(C)C)c1", "outcome": "inactive"},
      {"smiles": "CCCCCCCOC(=O)c1ccc(O)cc1", "AC50": "5.32 µM (active)"},
      {"smiles": "CCCCCCCCC(CO)CCCCCC", "note": "(configuration not stated)", "outcome": "inactive"},
      {"smiles": "CC(=O)OCc1ccccc1", "outcome": "inactive"},
      {"smiles": "C=CCOC(=O)c1ccc(C(=O)OCC=C)c(C(=O)OCC=C)c1", "outcome": "inactive"},
      {"smiles": "CN(C)c1ccc2nc3ccc(=[N+](C)C)cc-3sc2c1", "AC50": "76.6 µM (active)"},
      {"smiles": "CO[Si](C)(C)OC", "outcome": "inactive"},
      {"smiles": "Oc1ccccc1Cc1ccccc1O", "AC50": "23.4 µM (active)"},
      {"smiles": "CC(C)(C)C1CCC(=O)CC1", "outcome": "inactive"},
      {"smiles": "CCOC(=O)C1=NOC(c2ccccc2)(c2ccccc2)C1", "outcome": "inactive"}
    ]}
  ]
}
